In the supplement of paper PMC3334620:
The full ranking holds about 33,000 sequences; the median of “E-score (-0.5 to 0.5)” is about -0.011, and the highest 2% start at about 0.28. What follows is part of a selection rich in the highest values, with near analogues and random picks from the rest.

Molecular target: T1, Gcr1 (UniProt P07261)
T1 sequence: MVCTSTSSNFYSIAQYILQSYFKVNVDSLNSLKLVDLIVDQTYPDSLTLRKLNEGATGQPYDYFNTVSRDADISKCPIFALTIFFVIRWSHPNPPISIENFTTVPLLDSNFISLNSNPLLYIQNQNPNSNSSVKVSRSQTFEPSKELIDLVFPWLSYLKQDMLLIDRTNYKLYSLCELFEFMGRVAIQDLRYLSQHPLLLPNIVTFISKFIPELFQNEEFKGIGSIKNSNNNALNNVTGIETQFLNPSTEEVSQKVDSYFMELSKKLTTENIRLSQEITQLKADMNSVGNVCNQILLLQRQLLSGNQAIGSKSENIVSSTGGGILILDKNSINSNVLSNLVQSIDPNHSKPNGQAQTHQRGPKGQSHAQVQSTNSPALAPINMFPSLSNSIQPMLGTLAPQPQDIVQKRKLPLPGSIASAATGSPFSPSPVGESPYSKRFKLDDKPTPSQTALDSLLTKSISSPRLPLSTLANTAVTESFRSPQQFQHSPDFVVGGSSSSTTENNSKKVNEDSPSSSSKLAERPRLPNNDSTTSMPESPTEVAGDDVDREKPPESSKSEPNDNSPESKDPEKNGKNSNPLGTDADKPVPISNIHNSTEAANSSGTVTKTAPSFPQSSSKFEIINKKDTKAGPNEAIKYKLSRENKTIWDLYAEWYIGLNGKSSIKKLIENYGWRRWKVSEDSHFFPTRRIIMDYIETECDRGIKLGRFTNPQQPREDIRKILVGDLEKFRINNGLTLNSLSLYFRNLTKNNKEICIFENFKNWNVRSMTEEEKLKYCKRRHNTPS
Assay: PBM E-score (8-mer binding enrichment) (E-score (-0.5 to 0.5)); higher = stronger / more preferred TF binding
Conditions: protein concentration: 100 nM; construct: GST-full length
Procedure, shortened: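 Universal all-10-mer Agilent arrays, double-stranded by primer extension on fresh or once-stripped slides, were probed with about 100-200 nM GST-tagged yeast transcription factors made by PURExpress. Fluorescent anti-GST detected bound protein, and masliner normalised the scans. E-scores from the Universal PBM Analysis Suite were given to each ungapped eight-base word pooled with its reverse complement.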

| Sequence | PBM E-score |
| --- | --- |
| CGATCGAC | -0.154 |
| CCTCGGTC | -0.223 |
| GCCAGGTA | 0.0834 |
| AGAGCTTA | -0.119 |
| GAAGCTAA | 0.312 |
| TGAAACAA | 0.0585 |
| GGACGCAC | 0.127 |
| ACGCGCCA | 0.196 |
| TCCATAGA | 0.203 |
| AGCAACCT | 0.316 |
| GGAGCCCC | 0.265 |
| ACCCCTGA | 0.0403 |
| AAAGCTAA | -0.0138 |
| AAAGCAGC | -0.0508 |
| AGTCTCGC | -0.154 |
| AGGGTCGG | -0.133 |
| AATCCAGA | 0.259 |
| CGATAGAG | -0.0218 |
| CGAGTCCA | -0.051 |
| GGGAACCC | 0.336 |
| ATTTTAGG | 0.249 |
| CCCTACTA | 0.0892 |
| CCGTCCTA | -0.158 |
| AGCGGGCA | -0.156 |
| ATTCCAAA | 0.307 |

| Sequence | PBM E-score |
| --- | --- |
| AAGCGTCG | 0.0188 |
| ATTTTACG | 0.337 |
| CCTATTGC | -0.0151 |
| CTATCGCC | -0.00847 |
| GTCCACGA | -0.0295 |
| GGTCGATA | -0.135 |
| AGCTTCGA | 0.0125 |
| AAATTTGG | 0.301 |
| ATTAGGCC | -0.116 |
| CGGGATAC | 0.304 |
| CATTTGGA | 0.172 |
| GCATCCAC | 0.452 |
| GCCACTGA | 0.237 |
| ACGTTGCA | -0.015 |
| GAGTCCCC | -0.0421 |
| AAAGCCCA | -0.0697 |
| AACTGTAC | -0.166 |
| AAGAAGAT | 0.338 |
| GATGGAAA | 0.029 |
| GCATCCAA | 0.366 |
| AACGCCGC | 0.123 |
| GCGCATCA | 0.0737 |
| CAATTTGG | 0.222 |
| CCAGCCGC | -0.0253 |
| CTGGAAAC | 0.196 |

| Sequence | PBM E-score |
| --- | --- |
| CTGGACGC | 0.412 |
| CATCTTGG | -0.102 |
| ACGGAGCT | -0.175 |
| AGTCCGTG | -0.0968 |
| CACTTCCC | 0.0585 |
| CAGGAATG | 0.115 |
| CTCATCAG | 0.0338 |
| CCCGTCTC | -0.0723 |
| ACCGGACG | 0.32 |
| GTTTTGTA | 0.0369 |
| CCGGAAGC | 0.439 |
| TAAGCTAA | -0.153 |
| ACGGAACC | 0.0697 |
| CACAGAGG | -0.185 |
| CGGATTCC | 0.463 |
| AAATTTGC | 0.109 |
| ACCGGATG | 0.349 |
| GCAACCAC | 0.267 |
| GCGGCCCC | 0.19 |
| AGACCCAT | -0.152 |
| CTGATAAG | 0.0222 |
| CAGCCCCG | -0.107 |
| CACGCTGA | -0.0481 |
| ACTTCCAG | 0.377 |
| ATCGAGGC | -0.0857 |

| Sequence | PBM E-score |
| --- | --- |
| AGGAGTCG | -0.069 |
| AGGAAGAG | -0.0854 |
| GTAAAGGA | 0.149 |
| ACATCGAC | -0.154 |
| GGTGTGAA | -0.0292 |
| CGACGAAG | -0.219 |
| ACGTTCAC | -0.22 |
| GGGCACCA | 0.364 |
| AACGCGGT | -0.107 |
| CGGCTGGA | 0.0497 |
| AGAAAAAC | 0.134 |
| CGGTGCCC | 0.231 |
| GGTTTGGA | 0.115 |
| AGAGCAGG | 0.0116 |
| TGCTCCCA | -0.0935 |
| CGGGATCA | 0.245 |
| AACGTCTA | 0.00101 |
| CAGGCCAG | -0.207 |
| CGGCGCCG | 0.113 |
| GAAAACGC | -0.167 |
| AGGGAGCC | 0.296 |
| AAGAAGCA | 0.165 |
| CCGCAGCG | 0.0315 |
| AGTGGTGC | 0.305 |
| CGAGTAGC | -0.018 |

| Sequence | PBM E-score |
| --- | --- |
| GAATGGCA | -0.0438 |
| GTCGGTTA | -0.058 |
| ACCAGCCT | 0.0001 |
| GAGCACCA | 0.207 |
| CTCTAAGA | -0.00019 |
| CAAGCTAC | 0.108 |
| CGAACCTA | -0.117 |
| CCTGCCTA | 0.00507 |
| GAACCCCA | 0.344 |
| GACTTCCC | 0.127 |
| CTTCCTAA | 0.294 |
| AGACGCGA | 0.214 |
| CGGAAGGC | 0.00052 |
| ATTGGAAC | 0.221 |
| AATAGAGT | 0.0735 |
| AAGCAGGA | 0.0293 |
| GTCGGCAA | 0.0614 |
| GGTAAAAC | -0.056 |
| CGCACCTA | 0.0792 |
| AGTATCTA | -0.103 |
| CCCTCAGC | -0.0815 |
| AAACCAAA | 0.066 |
| TGAGCACA | -0.235 |
| CGGAGCCG | 0.0209 |
| CAGCTTCC | 0.457 |

| Sequence | PBM E-score |
| --- | --- |
| ACTTCCCC | 0.0219 |
| GAAGCAGC | 0.24 |
| GGGGGCGA | -0.0875 |
| AGCGTCTC | 0.22 |
| CTGGAACA | -0.0357 |
| CAGGCCCG | -0.263 |
| ATAATTGC | -0.00448 |
| AAGATTAA | 0.233 |
| AAATGGTT | 0.0753 |
| CAGAAGCG | 0.223 |
| GCGCATAC | 0.0321 |
| AGTGGTAG | 0.318 |
| AGATTCAG | 0.117 |
| AGACACTA | -0.0252 |
| GCTTCTTA | 0.338 |
| CCAGCTTC | 0.333 |
| ACGCATCG | -0.00937 |
| CTGGTATA | -0.0854 |
| AGCAGCAG | -0.0192 |
| CAGGAAGC | 0.434 |
| ACGAAACG | -0.14 |
| ATAGAGGC | 0.174 |
| ACCATCCT | 0.0586 |
| AATAAGAT | 0.0233 |
| CAGCAACC | 0.287 |

| Sequence | PBM E-score |
| --- | --- |
| CCTGGAAC | -0.0042 |
| GCAGATAC | 0.0819 |
| GTGTATAA | -0.0442 |
| CAAGGAAC | 0.0885 |
| CAAAGACC | 0.00996 |
| CGGGGTCA | -0.096 |
| ACGGCACC | 0.142 |
| TCGTATAA | 0.286 |
| AGGACGAG | -0.073 |
| CTGGCAGA | 0.0263 |
| CCAATACC | 0.205 |
| CTCTGCAC | -0.0576 |
| TCGGGACA | -0.0131 |
| AAGCACCT | 0.106 |
| ACTGCACC | 0.014 |
| TCAGGCCA | -0.118 |
| ATCCCCCG | 0.175 |
| TGATACCA | 0.107 |
| AACTGTGC | -0.181 |
| GGCTGCCC | 0.272 |
| AGGGTTCC | 0.312 |
| CAGTGGAA | 0.244 |
| GAAGCACA | 0.117 |
| CCGCAACC | 0.316 |
| CAGGATGC | 0.446 |

| Sequence | PBM E-score |
| --- | --- |
| TACAAGAA | 0.379 |
| AGCATCTC | 0.121 |
| GCTTCCAC | 0.42 |
| AATCCGTC | -0.0275 |
| AGATGACG | -0.0775 |
| ATACGCAG | 0.281 |
| AGCTGGCA | 0.0163 |
| GTAGCTGA | -0.023 |
| AAATTGGG | 0.295 |
| AAAGCTGA | 0.113 |
| ACTGTATC | -0.275 |
| GGCACCAA | 0.335 |
| TGATCCCA | 0.065 |
| AGTGGAAT | 0.39 |
| ATGGCGCG | 0.116 |
| CCGGGACA | -0.0293 |
| AGAGCTGG | -0.143 |
| AGCTTCTA | 0.297 |
| CATTCCCC | -0.0585 |
| CCATATCG | 0.05 |
| ATAGGAAG | 0.414 |
| ACCCCGTA | -0.0035 |
| CCGGTATC | 0.288 |
| AAAAGTGA | 0.0915 |
| ATTAGACC | -0.13 |

| Sequence | PBM E-score |
| --- | --- |
| ATGGTTCC | 0.0654 |
| GAAGCCGC | 0.439 |
| AGCTGCCA | 0.385 |
| GGATACCA | 0.33 |
| GCTTCTAC | 0.301 |
| AAATTCAG | 0.169 |
| CAGCTGCA | -0.0536 |
| CGCATAAA | 0.0544 |
| ACGCAGAG | -0.141 |
| ACTTCCTC | 0.243 |
| AGCGCCAA | 0.124 |
| TGACGCCA | -0.0776 |
| TCGGTGAA | -0.0389 |
| ATCATAGG | 0.0674 |
| GGGGTTTA | -0.117 |
| CTCTCCAA | -0.0761 |
| AACCCAGG | 0.056 |
| AGGGAAAT | -0.173 |
| GCACGCCA | -0.0682 |
